Assay outcomes from PubChem BioAssay.
Sampled rows, rich in hits. Any-hit rate of the full collection: about 3.6%.
NPSR antag: neuropeptide S receptor (human) antagonism, cAMP; CHO-NPSR cells, cAMP TR-FRET, antagonist mode; AID 1461; 220,000 compounds, 1% hits; Potency, µM (highest dose often 38.3 µM), inactives show at the highest dose activity change, negative = inhibition, hits mostly inhibitors; also: % is scaled to controls: 0 for no effect and ±100 for the full control effect; nearly all actives have a fitted effect of over 50% in size
Target sequence (Q6W5P4 whole entry, looked up): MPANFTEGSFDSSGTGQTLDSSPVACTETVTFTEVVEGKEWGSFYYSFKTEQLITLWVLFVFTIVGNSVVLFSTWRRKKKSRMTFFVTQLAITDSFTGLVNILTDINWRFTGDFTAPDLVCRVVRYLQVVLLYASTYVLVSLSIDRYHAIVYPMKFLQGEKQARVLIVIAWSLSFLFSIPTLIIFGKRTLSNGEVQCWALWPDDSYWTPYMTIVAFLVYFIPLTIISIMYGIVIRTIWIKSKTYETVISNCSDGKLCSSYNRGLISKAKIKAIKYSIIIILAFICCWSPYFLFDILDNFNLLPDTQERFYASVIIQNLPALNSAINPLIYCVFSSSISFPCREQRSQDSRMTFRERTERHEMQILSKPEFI
JMJD2E inh: inhibitors of human JMJD2E histone demethylase | Potency, µM (top dose mostly 57.1 µM), for the others: top-dose activity change, negative = inhibition, most hits filed as inhibitors | B2RXH2 | 230,000 compounds, 1.6% hits | JMJD2E catalytic domain, FDH-coupled NADH fluorescence (FDH is formaldehyde dehydrogenase) | AID 2147; active = well fitted inhibition curve with a large enough effect, not every such curve was filed as active; inconclusive = small, poorly fitted or top-dose-only effect, or another doubt; inactive = no such curve, though single readings can be large or run the other way;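 also: 0% = wells with enzyme and -100% = buffer wells without enzyme; nearly all actives have a fitted effect of over 50% in size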
Target sequence (B2RXH2 1-337 limits assumed): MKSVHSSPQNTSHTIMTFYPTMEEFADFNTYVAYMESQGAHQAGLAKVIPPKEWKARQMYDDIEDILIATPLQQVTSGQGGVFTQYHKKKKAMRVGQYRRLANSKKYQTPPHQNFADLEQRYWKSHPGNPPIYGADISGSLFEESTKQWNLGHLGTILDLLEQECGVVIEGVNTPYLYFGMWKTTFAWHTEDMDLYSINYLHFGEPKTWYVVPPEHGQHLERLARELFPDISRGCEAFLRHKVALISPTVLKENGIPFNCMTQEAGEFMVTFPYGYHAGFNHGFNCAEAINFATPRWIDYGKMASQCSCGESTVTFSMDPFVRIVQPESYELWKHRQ
KAT2A inh: GCN5L2 (KAT2A) acetyltransferase inhibition; Q92830; GCN5L2 HAT assay, ThioGlo1 CoA-SH fluorescence; Potency, µM (doses to about 58.9 µM), for inactives: top-dose activity change, negative = inhibition, most hits filed as inhibitors; 390,000 compounds, 0.21% hits; also: % is scaled to controls: 0 for no effect and ±100 for the full control effect
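GCN5L2 (20 nM) in 50mM HEPES pH 7.5, 0.1mM EDTA, 0.01% Tween-20 preincubated 15 min with compounds at room temperature. Reaction started with H3(1-25) 75uM, acetyl-CoA 70uM, ThioGlo1 50uM; CoA-thiol fluorescence (Ex340/Em540) read at 0 and 20 min.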
Epigenetic reg: regulators of epigenetic silencing causing reporter derepression in mouse cells | 280,000 compounds, 0.2% hits | murine LDR cells, GFP reporter derepression, 30 h | Potency, µM (titrated, usually from 53.9 µM), for the others: top-dose GFP activation, most hits filed as activators; also: % of control where 0% means no effect; nearly all actives have a fitted effect of over 60% in size
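Murine LDR cells carrying a silenced, genomically integrated CMV-driven GFP reporter were exposed to compound for 30 hours at 37 C. After PBS washes, GFP-positive cells (20–120 um objects) were counted by laser-scanning microplate cytometry.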
Sfp inh: Sfp phosphopantetheinyl transferase inhibition. Biochemical Sfp PPTase activity, qHTS. Potency, µM, for inactives: largest response in the series, negative = inhibition, most hits filed as inhibitors. 310,000 compounds, 3.5% hits. Q9F4F7;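 also: the enzyme is Sfp with the accession as filed and its product quenches rhodamine fluorescence; 0% = enzyme reaction without inhibitor and -100% = no enzyme wells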
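Buffer: 50 mM Hepes-Na pH 7.6, 10 mM MgCl2, 0.01% Nonidet P-40, 0.01% BSA. Enzyme 15 nM, pre-exposed to compound 15 min; substrates then added and fluorescence change tracked over 30 min.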
IMPase Li cell: cell-permeable IMPase inhibitors with lithium potentiation; 210,000 compounds, 0.35% hits; CHO-M1 cells, IP1 TR-FRET (IP-One), carbachol + lithium; AID 1457; Potency, µM (titrated, usually from 59.4 µM), inactives show at the top dose activity, negative = IMPase inhibition, usual class: inhibitors;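 also: IP1 builds up when IMPase is blocked and the TR-FRET signal falls; plate controls were basal vehicle for no effect and high inhibitor control for full effect; nearly all actives have a fitted effect of over 50% in size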
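Test compounds were applied to CHO-M1 cells previously cultured for 16–30 h at 2000 per well. A small lithium amount accompanied them; after 30 min at 37C, IP1 was quantified by TR-FRET.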
* = called active by the depositor; u = inconclusive; x = not tested or not shown; ! = not confirmed by another sample; [ ] = another dose, or the depositor's remark. Unless noted, calls follow the shape of the dose curve; as a rule, active = well fitted curve in the direction sought with a large enough effect; inconclusive = small, poorly fitted or top-dose-only effect, or another doubt; inactive = no such curve, though single readings can be large; an effect the other way counts as inactive or inconclusive. Potency is read from the fitted curve at half-maximal effect.

SMILES	NPSR antag	JMJD2E inh	KAT2A inh	Epigenetic reg	Sfp inh	IMPase Li cell
Cc1ccc(NC2=C(Cl)C(=O)OC2OC(=O)c2ccccc2)c(C)c1 (stereo unspecified)	-18.8%	2.1%	-14.9%	15.8µM*	50.1µM*	12.2%
COC(=O)c1sc2nc(-c3ccco3)ccc2c1N	-3.5%[46.1 µM]	u	-10.2%	-0.1%	8.91µM*	-25.1%[38.3 µM]
CCCn1c(-c2ccc(F)cc2)nc2c(NCCN(C(C)C)C(C)C)nc(C)nc21	x	u	x	1.7%	16.6%	14.0%
CCCC(=O)Nc1nnc(-c2ccco2)s1	-10.9%[46.1 µM]	u	-16.0%	2.6%	31.6µM*	22.5%[38.3 µM]
CC(C)C(=O)Nc1ccc(N2CCCC2)cc1	u	-28.1%	-1.1%	0.0%	79.4µM*	40.8%[38.3 µM]
O=P(O)(O)CP(=O)(O)O	-7.0%[46.1 µM]	0.355µM*	-3.0%	-2.5%	-5.2%	-8.7%[38.3 µM]
CCS(=O)(=O)c1ccc2oc(Nc3cc(C)cc(C)c3)nc2c1	-29.5%[46.1 µM]	-3.1%	-11.3%	-1.7%	1.1%	7.5%[38.3 µM]
CC1C/C(=N\NC(=O)c2ccc(NS(=O)(=O)c3ccc(Br)cc3)cc2)CC(C)(C)C1 (stereo unspecified)	-25.8%	-0.9%	-1.2%	2.3%	6.6%	2.4%
O=S(=O)(Nc1ncccn1)c1ccc(NC(=S)Nc2cccc(Cl)c2)cc1	9.5%	-3.9%	-5.7%	1.0%	56.2µM*	x
Cc1cccc2c1Oc1ccccc1[C@@H]2NC(=O)c1ccc([N+](=O)[O-])cc1	x	x	x	x	x	3.9%
COCCNC(=S)Nc1ccc([N+](=O)[O-])cc1C	1.4%	-13.4%	-14.0%	6.7%	56.2µM*	-4.2%
CCn1c(SCC(=O)c2ccccc2)nc2sc3c(c2c1=O)CCN(C)C3	-29.6%	u	-1.7%	-1.2%	50.1µM*	x
CC(=O)OC[C@@H]1O[C@H](C/C=N\O[C@@H](C)c2cn([C@H]3COC[C@H]3O)nn2)C=C[C@@H]1OC(C)=O	x	x	x	0.0%[10.1 µM]	11.0%	x
CCCc1nc2sc3c(=O)[nH]cnc3c2c2c1CCCC2	48.9%	-2.6%	-4.8%	2.4%	5.2%	x
CCc1nnc(NC(=O)CSc2nc(-c3ccc(F)cc3)cc(-c3ccccc3)c2C#N)s1	7.94µM*	-4.3%	1.1%	-0.9%	31.6µM*	x
Cn1c(CCC(=O)O)nc2cc(S(=O)(=O)N3CCCC3)ccc21	x	x	-1.8%	x	x	x
CCOC(=O)c1c(NC(=O)c2ccccc2Br)sc2c1CCc1ccccc1-2	u	u	-13.9%	-1.3%	39.8µM*	33.4%[38.3 µM]
O=c1c2ccccc2[nH]c2ccc(O)cc12	x	x	-14.8%	x	-24.8%	x
Cc1cc(C(=O)N/N=C/c2c(CO)cnc(C)c2O)c2ccccc2n1	x	x	-1.0%	x	12.0%	x
O=C1OC(=O)c2ccccc21	x	x	x	x	x	2.5%
c1coc(CN(Cc2ccco2)c2ncnc3c2oc2ccccc23)c1	u	-9.7%	-12.6%	11.6%	28.2µM*	23.1%
CC(C)OC(=O)c1cn(Cc2c(F)cccc2F)c2sc(-c3ccc(NC(=O)C(C)C)cc3)c(CN(C)Cc3ccccc3)c2c1=O	x	x	0.0%	x	-3.8%	x
COc1cc(N2CCCC2)c(OC)cc1/C=c1/sc2nc3ccccc3n2c1=O	-2.4%[46.1 µM]	-0.1%	0.0%	2.82µM*	-10.6%	1.5%[38.3 µM]
Cc1ccc(S(=O)(=O)Nc2ccccc2C(O)c2ccccc2)cc1 (stereo unspecified)	x	x	2.4%	x	8.2%	x
COC(=O)C[C@H]1c2ccccc2[C@H]2C(=C[C@@H](C)[C@H]3C(=O)N(O)C(=O)[C@H]32)N1C(=O)OC	x	-4.8%[11.4 µM]	x	x	9.7%	0.9%
SMILES	NPSR antag	JMJD2E inh	KAT2A inh	Epigenetic reg	Sfp inh	IMPase Li cell
CC(C)[C@H](N)C(=O)N[C@@H](CCC(N)=O)C(=O)NCC(=O)N[C@@H](CCC(=O)O)C(=O)N[C@@H](CCC(=O)O)C(=O)N[C@@H](CO)C(=O)N[C@@H](CC(N)=O)C(=O)N[C@@H](CC(=O)O)C(=O)N[C@@H](CCCCN)C(=O)O	x	x	14.3%	x	-0.7%	x
Cc1cc(C)cc(-n2c3nc4ccccc4nc3c3c(=O)n(Cc4ccco4)cnc32)c1	10µM*	u	-24.7%	u	7.08µM*	1.3%[38.3 µM]
COc1cc2c(cc1O)[C@@H](c1cc(O)c(O)c(OC)c1)[C@@](O)(C(=O)O)[C@@H](CO)[C@@H]2O	x	x	x	x	x	-2.8%
Cc1ccccc1NC(=O)Nc1cccs1	-12.0%[46.1 µM]	-1.0%	-3.3%	-1.1%	22.4µM*	12.6%[38.3 µM]
OC[C@@H]1O[C@@H](N2CCN([C@@H]3O[C@@H](CO)[C@@H](O)[C@H](O)[C@H]3O)CC2)[C@@H](O)[C@H](O)[C@H]1O	x	x	x	x	x	-5.3%
S=c1[nH]nc(-c2cc(-c3ccccc3)n[nH]2)n1/N=C/C=C/c1ccco1	27.6%	u	-29.2%	-0.1%	15.8µM*	x
O=C(/C=C/c1ccco1)Nc1sc2c(c1C(=O)O)CCC2	-13.3%[46.1 µM]	-7.4%	u	-1.3%	50.1µM*	-6.1%[38.3 µM]
CCc1nn(CC(=O)NCCc2ccc(OC)cc2OC)c(=O)c2cc3sccc3n12	x	x	-6.6%	3.6%	x	x
Cc1ccc(N2C(=O)c3cccc4c(N)ccc(c34)C2=O)c2cccnc12	1.5%	-2.5%	-6.8%	3.98µM*	9.8%	x
O=C(CN1C(=O)c2ccccc2C1=O)NN1C(=O)c2ccccc2C1=O	u	u	-4.6%	-1.1%	44.7µM*	-13.0%[38.3 µM]
COc1ccc(CC(N)C(=O)N[C@H]2[C@@H](O)[C@H](n3cnc4c(N(C)C)ncnc43)O[C@@H]2CO)cc1 (stereo partly specified)	x	x	19.4%	-0.6%	8.6%	-5.4%
CCOC(=O)c1[nH]c(Cc2[nH]c(C(=O)OCC)c(C)c2CCC(=O)OC)c(CCC(=O)OC)c1C	u	-9.4%	-9.6%	-1.6%	56.2µM*	11.2%[38.3 µM]
CCc1cc2c(nc1CC)CCN(CC/C(C)=N/OC[C@@H](O)[C@@H]1O[C@@H]3OC(C)(C)O[C@@H]3[C@H]1O)C2	x	x	x	3.4%[10.1 µM]	-5.3%	x
Cc1nnc(SCC(=O)N2N=C(c3ccc(Cl)cc3)CC2c2ccco2)[nH]c1=O (stereo unspecified)	-8.1%	u	-24.1%	0.0%	50.1µM*	3.6%
CN(C)S(=O)(=O)c1cccc(-c2csc(N/N=C/c3ccco3)n2)c1	-0.8%	-24.1%	-9.2%	7.0%	14.1µM*	x
CN(Cc1ccccc1C#N)S(=O)(=O)c1cccs1	x	x	0.6%	x	-6.0%	x
COc1ccc(C(=O)Nc2ncc3c(n2)CC(c2ccco2)CC3=O)cc1 (stereo unspecified)	5.5%[7.67 µM]	-1.0%	-3.7%	1.6%	50.1µM*	5.4%[38.3 µM]
O=C(NC(=S)Nc1cnc2ccccc2c1)c1ccccc1	-39.7%	u	32.2%	0.0%	56.2µM*	u
CC[n+]1ccc(/C=C2\Sc3ccccc3N2CCCS(=O)(=O)[O-])c2ccccc21	-5.6%	u	0.1%	2.1%	-10.5%	-3.0%
O=c1oc2ccccc2cc1-c1nnc(Nc2ccc(Cl)cc2Cl)s1	x	x	3.2%	-0.8%	x	x
